PubChem BioAssay (Tox21)
Calls of active or inactive are those of the source. A call without a number means that no potency is given here. Calls come from the whole dose curve; as a rule, active = well fitted curve in the direction sought with a large enough effect in the repeat runs; inconclusive = weak or mixed curves; inactive = flat fitted curve, though single readings scatter.

assay: qHTS assay to test for compound auto fluorescence at 460 nm (blue) in HepG2 cell free culture (AID 720685); details: Cell-free culture medium, blue autofluorescence 405/460 nm; series mostly up to 91.3 µM
Excerpt: U.S. Tox21 Program National Center for Advancing Translational Sciences [NCATS] NIH Chemical Genomics Center [NCGC] U.S. Environmental Protection Agency [EPA] National Institutes of Environmental Health Sciences [NIEHS] National Toxicology Program [NTP] U.S. Food and Drug Administration [FDA] Tox21 Assay Overview: Compound auto fluorescence often interferes with screening of the compound library against various biological targets and signaling pathways. Some of these compounds may have fluorophoric properties. Such properties may interfere with the assay outputs resulting in false positives and/or negatives. To decrease such complications and ensure the compound activities are relevant in terms of biological response, the Tox21 10K compound library was screened for auto fluorescence. From the fluorophores used as reporter signals in our screening assays, the auto fluorescence equivalencies of compounds against three fluorophores have been evaluated: Triamterene, Fluorescein and Rose Bengal sodium for blue, green and red fluorescence, respectively. The fluorescence intensities were measured using Excitation/Emission wavelengths at 405/460nm, 485/535nm and 540/590nm for blue, green and red labels, respectively. This assay includes the blue fluorescence data.
Tox21 Assay Protocol Summary: 5 uL of culture medium (MEM containing 10% FBS) per well was dispensed into black wall/clear bottom 1536-well plates using a Multidrop Combi Dispenser (ThermoFisher Scientific, Waltham, MA). After 23 nL compound or DMSO vehicle was transferred into assay plate by a pintool work station (Kalypsys, San Diego, CA), fluorescence intensities in the assay plates were measured by an Envision (PerkinElmer, Shelton, CT) plate reader using three labels for measuring blue, green and red fluorescence at […] 460, 535 and 590nm respectively.

Structure (SMILES)	fluorescence, % of fluorescent control	Potency
CCCCCCCCCCCCCCCCCl	-0.0526% [at 18.6 µM] (inactive)	
c1cnc2cc3c(cc2n1)C1CNCC3C1		inactive
CC[C@]1(O)C[C@@H]2CN(CCc3c([nH]c4ccccc34)[C@@](C(=O)OC)(c3cc4c(cc3OC)N(C)[C@H]3[C@@](O)(C(=O)OC)[C@H](OC(C)=O)[C@]5(CC)C=CCN6CC[C@]43[C@@H]65)C2)C1		inactive
NC12CC3CC(CC(C3)C1)C2		inactive
Cc1cccc([N+](=O)[O-])c1C(=O)O		inactive
O=C1OC2(c3ccc(O)cc3Oc3cc(O)ccc32)c2ccccc21		inactive
CN(C)c1ccc2nc3ccc(=[N+](C)C)cc-3sc2c1		inactive
CCC[C@H](N[C@@H](C)C(=O)N1[C@H](C(=O)O)C[C@@H]2CCCC[C@@H]21)C(=O)OCC		inactive
CC(COc1ccccc1)N(CCCl)Cc1ccccc1 (stereo not given)		inactive
C=C(C)C(=O)O		inactive
CC(=O)OCC1=C(C(=O)O)N2C(=O)[C@@H](NC(=O)Cc3cccs3)[C@H]2SC1		inactive
CCCCCCC(O)CCCCCCCCCCC(=O)O (stereo not given)		inactive
CCN(CC)C(=O)Nc1ccc(OCC(O)CNC(C)(C)C)c(C(C)=O)c1 (stereo not given)		inactive
CC(C)CCOCc1ccccc1		inactive
CCCCOCCOC(=O)c1ccccc1C(=O)OCCOCCCC		inactive
C1COC(NC(C2CC2)C2CC2)=N1		inactive
c1cc(C(c2ccc(OCC3CO3)cc2)C(c2ccc(OCC3CO3)cc2)c2ccc(OCC3CO3)cc2)ccc1OCC1CO1 (stereo not given)		inactive
Nc1cc(S(=O)(=O)O)cc2cc(S(=O)(=O)O)cc(O)c12		inactive
O=C(OCc1ccccc1)c1ccc(O)cc1		inactive
c1ccc2n[nH]nc2c1		inactive

Structure (SMILES)	fluorescence, % of fluorescent control	Potency
NC(Cc1ccc(Cl)cc1)C(=O)O (stereo not given)		inactive
O=C1Nc2ccccc2C1(c1ccc(O)cc1)c1ccc(O)cc1		inactive
c1ccc2c(c1)CCCC2C1=NCCN1 (stereo not given)		inactive
CC(=O)CC(C)=O		inactive
O=Cc1ccc(Cl)cc1		inactive
CCN(CC)C(=S)SSC(=S)N(CC)CC		inactive
BrC1CCC(Br)C(Br)CCC(Br)C(Br)CCC1Br (stereo not given)		inactive
CN(C)c1ccc(C(=C2C=CC(=[N+](C)C)C=C2)c2ccccc2)cc1		inactive
COc1cc(C(=S)N2CCOCC2)ccc1O		inactive
C[N+]1([O-])CCOCC1		inactive
Cc1cccc2n[nH]nc12		inactive
CCC(=O)/C=C/C1C(C)=CCCC1(C)C (stereo not given)		inactive
CC1COC(=O)O1 (stereo not given)		inactive
Cc1cc(C(C)(C)C)c(O)c(C(C)(C)C)c1		inactive
CCn1cc(C(=O)O)c(=O)c2cc(F)c(N3CCNC(C)C3)c(F)c21 (stereo not given)		inactive
NC(N)=Nc1nc(CSCC/C(N)=N/S(N)(=O)=O)cs1		inactive
CCC(C)(Oc1ccc(C2(c3ccc(OC(C)(CC)C(=O)O)cc3)CCCCC2)cc1)C(=O)O (stereo not given)		inactive
Nc1ccc(O)cc1		inactive
CCN1CCCC1CNC(=O)c1cc(S(=O)(=O)CC)c(N)cc1OC (stereo not given)		inactive
CC(C)C(=O)c1c(C(C)C)nn2ccccc12		inactive
